# For some of these results: Entries with a potency or affinity are not part of this list.
# What was measured:
# Design in all cases: scale not given: direction of the effect not stated beside the values
# [1] = molecular target: Protein translocase subunit SecA (Escherichia coli (strain K12)) (UniProt P10408); assay: Assay to Identify E. coli SecA ATPase Inhibitors; assay type: functional; conditions: 30 µM
# [2] = molecular target: T1, Ubiquitin-activating enzyme e1, putative (Leishmania donovani (strain BPK282A1)) (UniProt E9BSI1); assay: Leishmania donovani Ubiquitin Activating Enzyme (LdE1); assay type: functional; conditions: 30 µM
# T1 sequence (whole entry): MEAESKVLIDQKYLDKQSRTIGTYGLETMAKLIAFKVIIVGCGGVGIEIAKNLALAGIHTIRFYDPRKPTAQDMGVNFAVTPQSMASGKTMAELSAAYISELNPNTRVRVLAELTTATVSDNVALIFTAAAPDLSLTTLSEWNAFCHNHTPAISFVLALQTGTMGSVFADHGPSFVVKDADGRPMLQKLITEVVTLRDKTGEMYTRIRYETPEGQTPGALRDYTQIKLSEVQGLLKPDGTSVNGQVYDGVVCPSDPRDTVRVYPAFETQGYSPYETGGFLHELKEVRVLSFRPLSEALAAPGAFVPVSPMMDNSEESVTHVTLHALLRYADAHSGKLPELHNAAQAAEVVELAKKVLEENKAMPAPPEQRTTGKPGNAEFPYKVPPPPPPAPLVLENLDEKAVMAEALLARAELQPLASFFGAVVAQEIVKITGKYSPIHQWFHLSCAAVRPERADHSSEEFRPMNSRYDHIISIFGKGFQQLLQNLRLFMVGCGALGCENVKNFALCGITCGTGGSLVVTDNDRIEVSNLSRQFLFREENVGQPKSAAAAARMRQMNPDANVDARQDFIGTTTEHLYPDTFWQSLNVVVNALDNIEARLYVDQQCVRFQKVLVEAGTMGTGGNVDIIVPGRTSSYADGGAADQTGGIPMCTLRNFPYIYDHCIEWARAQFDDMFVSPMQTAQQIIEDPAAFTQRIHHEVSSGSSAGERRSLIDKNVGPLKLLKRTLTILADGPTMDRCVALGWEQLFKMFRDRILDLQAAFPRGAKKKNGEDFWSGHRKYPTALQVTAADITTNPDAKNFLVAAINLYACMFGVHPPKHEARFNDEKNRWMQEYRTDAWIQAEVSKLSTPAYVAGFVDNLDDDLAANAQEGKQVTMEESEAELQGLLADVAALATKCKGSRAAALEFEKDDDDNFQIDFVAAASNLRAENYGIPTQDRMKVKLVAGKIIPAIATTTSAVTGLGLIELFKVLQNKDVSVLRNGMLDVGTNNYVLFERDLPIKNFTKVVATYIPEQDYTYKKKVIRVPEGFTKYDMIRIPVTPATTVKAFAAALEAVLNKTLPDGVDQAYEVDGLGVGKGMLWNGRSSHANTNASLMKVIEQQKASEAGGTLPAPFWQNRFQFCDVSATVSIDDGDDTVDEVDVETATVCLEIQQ
# [3] = molecular target: AMP-activated protein kinase, AMPK (Homo sapiens) (UniProt P54646+O43741+P54619+Q9UGJ0+Q9Y478+Q13131+Q9UGI9); assay: AMP-dependent Kinase enzyme assay. An in vitro enzyme assay that detects ADP turnover that is directly proportional to AMPK activity. This uses naive AMPK that is activated during the assay with MK-8722; assay type: functional; conditions: 30 µM
# [4] = molecular target: Sialic acid-binding Ig-like lectin 9 (Homo sapiens) (UniProt Q9Y336); assay: Hs-Siglec9 ALPHAscreen SOP 20170721; conditions: 10 µM
# Sequence of Sialic acid-binding Ig-like lectin 9 (Homo sapiens) (Q9Y336 whole entry): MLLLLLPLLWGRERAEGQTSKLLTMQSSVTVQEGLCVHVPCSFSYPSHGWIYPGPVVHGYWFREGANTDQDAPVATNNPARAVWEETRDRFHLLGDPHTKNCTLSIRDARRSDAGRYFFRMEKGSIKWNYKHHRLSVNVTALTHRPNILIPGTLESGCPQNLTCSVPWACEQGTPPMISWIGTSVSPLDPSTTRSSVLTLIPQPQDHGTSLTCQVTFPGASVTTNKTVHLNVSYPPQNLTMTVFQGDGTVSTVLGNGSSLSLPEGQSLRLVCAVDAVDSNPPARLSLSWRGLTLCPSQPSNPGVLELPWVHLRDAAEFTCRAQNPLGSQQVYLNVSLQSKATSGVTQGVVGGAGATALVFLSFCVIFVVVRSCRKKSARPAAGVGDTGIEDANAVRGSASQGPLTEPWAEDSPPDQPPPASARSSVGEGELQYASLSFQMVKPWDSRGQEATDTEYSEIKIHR
# Trypanosoma cruzi = assay: Trypanosoma cruzi phosphomannomutase and mannose-1-phosphate guanylyltransferase assay; assay type: functional; conditions: 10 µM
# [5] = molecular target: T2, Arginase-2, mitochondrial (Homo sapiens) (UniProt P78540); assay: in vitro enzyme assay to detect the production of urea directly proportional to the activity of Arginase II; assay type: functional; conditions: 33.3 µM; also: in the data most compounds retested in dose-response had high values
# T2 sequence (whole entry): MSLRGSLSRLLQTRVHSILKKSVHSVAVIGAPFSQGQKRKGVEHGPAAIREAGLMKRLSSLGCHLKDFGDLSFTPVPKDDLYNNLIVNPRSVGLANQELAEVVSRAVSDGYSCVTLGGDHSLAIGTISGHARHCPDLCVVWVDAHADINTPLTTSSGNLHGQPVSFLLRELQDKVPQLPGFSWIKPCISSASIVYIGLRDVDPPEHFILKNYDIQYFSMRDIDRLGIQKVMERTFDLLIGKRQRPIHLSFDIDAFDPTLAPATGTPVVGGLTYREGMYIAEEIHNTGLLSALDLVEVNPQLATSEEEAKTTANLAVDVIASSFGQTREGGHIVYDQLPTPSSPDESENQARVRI
# [6] = molecular target: T3, Proteasome subunit beta (Trypanosoma cruzi) (UniProt O96673); assay: Trypanosoma cruzi proteasome chymotrypsin-like activity (TcProtChymo) assay.; also: in the data most compounds retested in dose-response had high values; assay type: functional; conditions: 9.37 µM
# T3 sequence (whole entry): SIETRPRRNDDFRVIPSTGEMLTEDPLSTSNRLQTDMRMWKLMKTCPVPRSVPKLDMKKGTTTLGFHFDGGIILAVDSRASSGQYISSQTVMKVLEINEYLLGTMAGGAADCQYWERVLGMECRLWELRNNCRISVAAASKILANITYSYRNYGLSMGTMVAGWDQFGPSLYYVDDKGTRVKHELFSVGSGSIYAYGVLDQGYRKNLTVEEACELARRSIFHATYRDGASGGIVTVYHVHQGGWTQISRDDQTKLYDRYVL
# Homo sapiens = species: Homo sapiens; assay: To identify inhibition of the IFN signalling (Jak-Stat) pathway via expression of an eGFP reporter gene under the control of an IFN-stimulated response element (ISRE) containing MxA promoter.; assay type: functional; conditions: 30 µM
# [7] = molecular target: T4, Tyrosyl-tRNA synthetase, putative (Trypanosoma cruzi (strain CL Brener)) (UniProt Q4DSP6); assay: Trypanosoma cruzi tyrosyl tRNA synthetase (TcYRS) _High Tyrosine SOP; assay type: functional; conditions: 30 µM; also: in the data most compounds retested in dose-response had high values
# T4 sequence (whole entry): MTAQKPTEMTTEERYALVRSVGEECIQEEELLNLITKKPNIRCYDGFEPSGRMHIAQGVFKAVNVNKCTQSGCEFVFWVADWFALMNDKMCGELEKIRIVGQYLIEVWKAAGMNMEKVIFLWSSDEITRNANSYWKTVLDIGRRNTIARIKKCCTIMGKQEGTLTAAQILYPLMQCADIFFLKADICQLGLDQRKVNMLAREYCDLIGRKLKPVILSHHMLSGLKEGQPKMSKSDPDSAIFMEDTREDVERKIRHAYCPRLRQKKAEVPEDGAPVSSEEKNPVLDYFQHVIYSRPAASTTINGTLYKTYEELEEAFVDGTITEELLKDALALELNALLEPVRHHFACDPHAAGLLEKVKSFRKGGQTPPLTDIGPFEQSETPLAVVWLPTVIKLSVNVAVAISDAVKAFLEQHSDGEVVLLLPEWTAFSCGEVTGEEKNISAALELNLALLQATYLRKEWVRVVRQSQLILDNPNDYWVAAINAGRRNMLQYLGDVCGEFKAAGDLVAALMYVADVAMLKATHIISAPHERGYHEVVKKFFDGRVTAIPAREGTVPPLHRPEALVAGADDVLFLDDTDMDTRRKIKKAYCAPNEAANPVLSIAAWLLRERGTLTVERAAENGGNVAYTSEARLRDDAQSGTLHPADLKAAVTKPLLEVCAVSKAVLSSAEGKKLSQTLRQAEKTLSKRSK
# [8] = molecular target: T4, Tyrosyl-tRNA synthetase, putative (Trypanosoma cruzi (strain CL Brener)); assay: Trypanosoma cruzi tyrosyl tRNA synthetase (TcYRS) SOP; assay type: functional; conditions: 30 µM
# [9] = molecular target: Chromo domain-containing protein 1 (Saccharomyces cerevisiae (strain ATCC 204508 / S288c) (Baker's yeast)) (UniProt P32657); assay: ScCHD-1 Enzyme Inhibition Assay; assay type: functional; conditions: 30 µM; also: in the data most compounds retested in dose-response had high values
# Sequence of Chromo domain-containing protein 1 (Saccharomyces cerevisiae (strain ATCC 204508 / S288c) (Baker's yeast)) (P32657 whole entry, the tested form may be a part): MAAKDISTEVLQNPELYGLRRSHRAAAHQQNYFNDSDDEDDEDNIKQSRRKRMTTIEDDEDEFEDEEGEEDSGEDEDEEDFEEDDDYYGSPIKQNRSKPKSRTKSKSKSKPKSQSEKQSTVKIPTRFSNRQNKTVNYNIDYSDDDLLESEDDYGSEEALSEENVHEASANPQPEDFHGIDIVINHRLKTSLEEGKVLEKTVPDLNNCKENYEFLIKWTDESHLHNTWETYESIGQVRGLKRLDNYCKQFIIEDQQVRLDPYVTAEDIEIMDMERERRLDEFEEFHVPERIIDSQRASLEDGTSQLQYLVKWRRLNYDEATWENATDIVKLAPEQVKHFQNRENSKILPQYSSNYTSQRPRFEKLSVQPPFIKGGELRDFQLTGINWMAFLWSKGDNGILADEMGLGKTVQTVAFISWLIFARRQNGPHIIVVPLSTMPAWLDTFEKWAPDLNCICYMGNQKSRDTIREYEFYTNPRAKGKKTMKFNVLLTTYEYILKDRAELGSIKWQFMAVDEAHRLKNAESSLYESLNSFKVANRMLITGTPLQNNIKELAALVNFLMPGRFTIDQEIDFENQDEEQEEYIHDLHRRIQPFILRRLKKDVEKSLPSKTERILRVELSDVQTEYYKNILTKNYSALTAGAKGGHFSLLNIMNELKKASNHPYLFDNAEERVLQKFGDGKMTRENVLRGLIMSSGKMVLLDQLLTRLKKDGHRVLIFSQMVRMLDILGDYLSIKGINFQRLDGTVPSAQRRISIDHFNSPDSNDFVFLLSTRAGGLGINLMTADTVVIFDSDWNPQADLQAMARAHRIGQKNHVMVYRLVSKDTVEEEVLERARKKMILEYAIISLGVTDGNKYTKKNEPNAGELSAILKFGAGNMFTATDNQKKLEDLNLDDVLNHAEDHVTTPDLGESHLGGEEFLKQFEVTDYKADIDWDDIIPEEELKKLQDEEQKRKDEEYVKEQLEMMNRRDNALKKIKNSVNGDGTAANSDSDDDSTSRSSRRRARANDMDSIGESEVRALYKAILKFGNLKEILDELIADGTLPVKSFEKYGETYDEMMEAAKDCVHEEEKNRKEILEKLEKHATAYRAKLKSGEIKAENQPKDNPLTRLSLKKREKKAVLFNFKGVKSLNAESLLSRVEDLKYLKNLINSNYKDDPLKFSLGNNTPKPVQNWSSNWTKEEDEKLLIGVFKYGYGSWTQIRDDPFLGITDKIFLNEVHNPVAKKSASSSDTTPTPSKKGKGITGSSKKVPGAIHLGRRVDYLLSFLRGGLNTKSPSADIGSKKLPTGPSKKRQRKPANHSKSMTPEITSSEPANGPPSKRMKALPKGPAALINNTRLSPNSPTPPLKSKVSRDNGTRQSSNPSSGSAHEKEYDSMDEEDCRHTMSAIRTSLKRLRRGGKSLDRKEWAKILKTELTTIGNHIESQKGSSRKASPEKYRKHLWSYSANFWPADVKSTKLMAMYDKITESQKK
# Sequence of Protein translocase subunit SecA (Escherichia coli (strain K12)) (P10408 whole entry): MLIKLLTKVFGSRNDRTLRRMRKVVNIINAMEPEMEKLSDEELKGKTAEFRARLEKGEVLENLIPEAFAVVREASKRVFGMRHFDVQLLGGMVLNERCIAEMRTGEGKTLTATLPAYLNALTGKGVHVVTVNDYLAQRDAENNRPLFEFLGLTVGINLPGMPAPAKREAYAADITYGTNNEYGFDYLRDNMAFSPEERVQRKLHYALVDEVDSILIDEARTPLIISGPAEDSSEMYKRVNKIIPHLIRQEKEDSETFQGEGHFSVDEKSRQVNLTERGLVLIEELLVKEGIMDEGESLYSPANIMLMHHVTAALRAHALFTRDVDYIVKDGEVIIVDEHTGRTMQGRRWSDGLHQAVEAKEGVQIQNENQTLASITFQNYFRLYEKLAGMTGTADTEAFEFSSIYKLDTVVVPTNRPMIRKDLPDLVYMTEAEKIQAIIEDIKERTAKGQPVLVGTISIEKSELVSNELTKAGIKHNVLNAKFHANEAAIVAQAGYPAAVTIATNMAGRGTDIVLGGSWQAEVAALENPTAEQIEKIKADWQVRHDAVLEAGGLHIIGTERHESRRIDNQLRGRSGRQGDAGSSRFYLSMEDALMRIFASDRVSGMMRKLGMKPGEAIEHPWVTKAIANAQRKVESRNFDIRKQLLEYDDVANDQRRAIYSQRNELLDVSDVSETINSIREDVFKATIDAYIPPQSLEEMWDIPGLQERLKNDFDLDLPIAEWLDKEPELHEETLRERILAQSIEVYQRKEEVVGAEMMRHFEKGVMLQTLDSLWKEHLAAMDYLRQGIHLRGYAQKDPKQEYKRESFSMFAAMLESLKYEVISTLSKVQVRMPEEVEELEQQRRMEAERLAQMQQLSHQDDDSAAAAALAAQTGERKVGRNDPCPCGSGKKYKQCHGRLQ
Structure (SMILES),Percent Effect [1] [%],Percent Effect [2] [%],Percent Effect [3] [%],Percent Effect [4] [%],Percent Effect (Trypanosoma cruzi) [%],Percent Effect [5] [%],Percent Effect [6] [%],Percent Effect (Homo sapiens) [%],Percent Effect [7] [%],Percent Effect [8] [%],Percent Effect [9] [%]
O=C(c1ccc[nH]1)N1CCCC2(CCN(c3ccsc3)C2=O)C1 (stereo not given),-0.928,-2.6,11.3,3.88,-3.06,-5.81,1.57,4.99,-3.17,-3.85,-1.57
CN(C)C[C@H]1OC[C@@H]2CCN(C(=O)c3cccn3C)C[C@@H]21,-3.89,0,-8,19.3,4.59,9.18,6.44,4.8,6.45,13.6,-6.04
CC(=O)NCCNC(=O)N(C)Cc1ccc2c(c1)OCCO2,-3.01,0,-0.74,-6.13,-4.92,6.1,1.79,7.44,4.95,13.4,-1.92
CCOc1ncccc1C(=O)N1CCCCC1c1nccs1 (stereo not given),-4.08,2.7,-17.5,15.7,2.55,-7.62,-2.7,10.1,4.43,11.1,-9.25
CCc1noc(C(C)N2CCN(Cc3noc(C)n3)CC2)n1 (stereo not given),1.26,21.1,-0.566,-7.24,1.32,-4.21,19.6,15.5,6.37,17.1,-7.65

# Reference: ChEMBL document CHEMBL3988442, “University of Dundee, Small-Polar-MMV Screening Library” (2021)
